Laboratory results from the supplement of paper PMC8726507.
Unmarked numbers belong to inactive results.

What follows are compounds tested on Plasmodium falciparum NF54-HGL (transmission to Anopheles stephensi) (assay: percentage of barcode signal found in uninfected mosquitoes (transmission-blocking activity); higher = stronger blocking of transmission to mosquito, active = 80 or more). Conditions: 10 µM; gametocyte preincubation time 24 h; readout time post-feed 8 days.
Procedure: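 The mixture was fed to Anopheles stephensi in 96-well plates as blood meals tagged with DNA-barcoded Asaia bacteria. Eight days later, mosquitoes were classed infected or uninfected by luminescence (mean + 5 SD of unfed controls). Barcodes were quantified by Luminex MagPlex-TAG in the pooled uninfected and infected Asaia cultures, background-corrected, and the score is % of barcode signal in uninfected mosquitoes = 100*Iu/(Iu+Ii).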

Row | Compound | percentage of barcode signal found in uninfected mosquitoes
1 | CCOC(=O)NC(=O)c1ccsc1NC(=O)c1nc2ccccc2s1 | -0.298%
2 | Cc1ccc(Oc2ccc(NC(=O)CNc3ccccc3N3CCCC3=O)cc2)cc1 | 53.3%
3 | CC(C(=O)Nc1ccc2oc(-c3ccncc3)nc2c1)c1ccccc1 (stereo not drawn) | -6.05%
4 | O=C(CCC1CCCCC1)Nc1cccc(-c2nnc(-c3ccco3)o2)c1 | 67.5%
5 | O=C(Nc1ccc(N2CCNCC2)nc1)c1oc(-c2ccccc2)nc1C(F)(F)F | 79.2%
6 | CO[C@@H](C(=O)N1Cc2[nH]nc(NC(=O)c3ccc(N4CCN(C)CC4)cc3)c2C1)c1ccccc1 | 68.7%
7 | CC(=O)NC[C@@H]1CN(c2ccc(N3CCOCC3)c(F)c2)C(=O)O1 | 4.01%
8 | Cc1ccc(C(=O)Nc2ccc(S(=O)(=O)O)c3cc(S(=O)(=O)O)cc(S(=O)(=O)O)c23)cc1NC(=O)c1cccc(NC(=O)Nc2cccc(C(=O)Nc3cc(C(=O)Nc4ccc(S(=O)(=O)O)c5cc(S(=O)(=O)O)cc(S(=O)(=O)O)c45)ccc3C)c2)c1 | 32.8%
9 | COc1cccc2c(C)nc(N=C(N)N)nc12 | 24.9%
10 | Cc1noc(C)c1C(=O)N1CCCC(c2[nH]c3c(C)cccc3c2-c2ccncc2)C1 (stereo not drawn) | 69.1%
11 | Cc1cc(C)n2nc(C(=O)Nc3cc(C(F)(F)F)ccc3N3CCOCC3)nc2n1 | 29.6%
12 | Cc1ccc(NC(=O)c2nc[nH]c2C(=O)Nc2nc3ccccc3[nH]2)c(C)c1 | 73.8%
13 | CN1CCN(c2nccc3nc(-c4ccc(F)c(F)c4)[nH]c23)CC1 | 97.2% (active)
